In the supplement of paper PMC10849652:
About 7,900 targets were measured; listed, in parts, are those with a hit and a random draw of the rest. About 0.6% of all pairs of compound and target were hits.

What was measured:
Assay in all cases: log2 fold change, soluble protein after heating vs DMSO (PISA); higher = thermal stabilisation; K562 cells, 10 uM, 30 min; active = over 0.2 and 3.5 SD of the protein, either way, in both replicates (recomputed)
[1] = compound: Cc1ccc(NC(=O)c2ccc(CN3CC[C@H](N(C)C)C3)c(C(F)(F)F)c2)cc1Nc1nccc(-c2cncnc2)n1 [bafetinib]
Procedure, shortened: (§1)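 K562 cells at 2×10^6 cells/mL were treated for 30 min with 10 μM compound, and aliquots were heated for 3 min over 48°C-58°C before pooling. Extraction used PBS with 0.5% NP-40 at 4°C, and soluble protein was the supernatant after 21,000xg for 90 min, measured by TMTpro 16plex LC-MS/MS with channel sums equalised. Thermal stability values, relative to control samples and from duplicates, are log2 fold changes.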

[2] = compound: Cc1cccc(CC(=O)N2CCc3c2ccc(-c2cn(C)c4ncnc(N)c24)c3F)n1
Procedure, shortened: as §1

[3] = compound: Cc1cn(-c2cc(NC(=O)c3ccc(C)c(Nc4nccc(-c5cccnc5)n4)c3)cc(C(F)(F)F)c2)cn1 [nilotinib]
Procedure, shortened: as §1

[4] = compound: Cc1nc(Nc2n[nH]c3c2CN(C(=O)N[C@H](CN(C)C)c2ccccc2)C3(C)C)c2sccc2n1
Procedure, shortened: as §1

[5] = compound: Cc1nc(Nc2ncc(C(=O)Nc3c(C)cccc3Cl)s2)cc(N2CCN(CCO)CC2)n1 [dasatinib]
Procedure, shortened: as §1

[6] = compound: Cc1ncc(-c2ccnc(Nc3ccc(S(C)(=O)=O)cc3)n2)n1C(C)C
Procedure, shortened: as §1

[7] = compound: Cn1cc(-c2ccc3c(c2)CCN3C(=O)Cc2cccc(C(F)(F)F)c2)c2c(N)ncnc21
Procedure, shortened: as §1

[8] = compound: Cn1cc(-c2ccc3nnc(C(F)(F)c4ccc5ncccc5c4)n3n2)cn1
Procedure, shortened: as §1

[9] = compound: Cn1cncc1[C@@](N)(c1ccc(Cl)cc1)c1ccc2c(c1)c(-c1cccc(Cl)c1)cc(=O)n2C [tipifarnib]
Procedure, shortened: as §1

[10] = compound: FC(F)(F)c1ccc(/C=C/c2nc(COc3ccc(CCCCn4ccnn4)cc3)co2)cc1 [mubritinib]
Procedure, shortened: as §1

Measured: log2 fold change

MEPCE (UniProt Q7L2J0)
inactive: [1] -0.12 | [2] 0.065 | [3] 0 | [5] -0.116 | [6] -0.123 | [7] 0.023 | [8] 0.061 | [9] 0.029 | [10] -0.018
active: [4] -0.337

LNPK (UniProt Q9C0E8)
inactive: [1] -0.081 | [2] -0.035 | [3] -0.001 | [4] -0.009 | [5] 0.052 | [6] -0.007 | [7] 0.025 | [8] 0.011 | [9] 0.054 | [10] 0.072

MAP1LC3B2 (UniProt A6NCE7)
inactive: [1] -0.044 | [2] -0.029 | [3] -0.006 | [4] -0.023 | [5] -0.024 | [6] 0.072 | [7] 0.019 | [8] -0.011 | [9] 0.007 | [10] 0.018

MCL1 (UniProt Q07820)
inactive: [1] -0.181 | [2] -0.017 | [3] 0.015 | [4] -0.053 | [5] 0.068 | [6] -0.079 | [7] -0.021 | [8] -0.158 | [9] 0.109 | [10] 0.001

ITIH4 (UniProt Q14624)
inactive: [1] -0.319 | [2] 0.117 | [3] -0.259 | [4] 0.194 | [5] 0.039 | [6] 0.225 | [7] 0.148 | [8] 0.114 | [9] -0.038 | [10] -0.134

ITM2C (UniProt Q9NQX7)
Chain of UniProt Q9NQX7 (Q9NQX7 whole entry, looked up): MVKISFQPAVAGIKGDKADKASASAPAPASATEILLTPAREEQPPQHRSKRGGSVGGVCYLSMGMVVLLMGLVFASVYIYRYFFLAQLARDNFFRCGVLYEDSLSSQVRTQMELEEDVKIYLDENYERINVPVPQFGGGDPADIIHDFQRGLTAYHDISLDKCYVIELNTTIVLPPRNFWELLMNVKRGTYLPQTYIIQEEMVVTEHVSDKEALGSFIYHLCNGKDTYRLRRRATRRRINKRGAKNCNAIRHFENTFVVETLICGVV
inactive: [1] -0.064 | [2] -0.127 | [3] 0.099 | [4] -0.018 | [5] 0.024 | [6] 0.127 | [7] 0.09 | [8] 0.038 | [9] 0.039

ITPRIP (UniProt Q8IWB1)
inactive: [1] -0.126 | [2] -0.016 | [3] -0.109 | [4] 0.035 | [5] -0.041 | [6] -0.08 | [7] 0.073 | [8] 0.012 | [9] -0.007 | [10] 0.061

ILK (UniProt Q13418)
Chain of UniProt Q13418 (Q13418 whole entry, looked up): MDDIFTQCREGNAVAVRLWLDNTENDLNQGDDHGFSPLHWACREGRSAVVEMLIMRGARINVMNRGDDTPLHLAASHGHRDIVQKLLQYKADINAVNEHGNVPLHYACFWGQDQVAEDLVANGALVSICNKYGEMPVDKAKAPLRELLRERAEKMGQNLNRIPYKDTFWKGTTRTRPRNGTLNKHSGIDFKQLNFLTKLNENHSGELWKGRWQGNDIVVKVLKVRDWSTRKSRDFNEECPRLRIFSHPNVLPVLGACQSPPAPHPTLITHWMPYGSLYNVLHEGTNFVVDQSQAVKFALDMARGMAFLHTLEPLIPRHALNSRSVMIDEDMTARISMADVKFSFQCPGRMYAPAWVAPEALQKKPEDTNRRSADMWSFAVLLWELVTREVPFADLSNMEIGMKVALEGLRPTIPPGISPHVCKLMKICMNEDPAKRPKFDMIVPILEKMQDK
inactive: [1] -0.038 | [2] -0.012 | [3] 0.122 | [4] -0.024 | [5] -0.07 | [6] -0.002 | [7] 0.027 | [8] 0.005 | [9] -0.023 | [10] 0.048

LONP2 (UniProt Q86WA8)
Chain of UniProt Q86WA8 (Q86WA8 whole entry, looked up): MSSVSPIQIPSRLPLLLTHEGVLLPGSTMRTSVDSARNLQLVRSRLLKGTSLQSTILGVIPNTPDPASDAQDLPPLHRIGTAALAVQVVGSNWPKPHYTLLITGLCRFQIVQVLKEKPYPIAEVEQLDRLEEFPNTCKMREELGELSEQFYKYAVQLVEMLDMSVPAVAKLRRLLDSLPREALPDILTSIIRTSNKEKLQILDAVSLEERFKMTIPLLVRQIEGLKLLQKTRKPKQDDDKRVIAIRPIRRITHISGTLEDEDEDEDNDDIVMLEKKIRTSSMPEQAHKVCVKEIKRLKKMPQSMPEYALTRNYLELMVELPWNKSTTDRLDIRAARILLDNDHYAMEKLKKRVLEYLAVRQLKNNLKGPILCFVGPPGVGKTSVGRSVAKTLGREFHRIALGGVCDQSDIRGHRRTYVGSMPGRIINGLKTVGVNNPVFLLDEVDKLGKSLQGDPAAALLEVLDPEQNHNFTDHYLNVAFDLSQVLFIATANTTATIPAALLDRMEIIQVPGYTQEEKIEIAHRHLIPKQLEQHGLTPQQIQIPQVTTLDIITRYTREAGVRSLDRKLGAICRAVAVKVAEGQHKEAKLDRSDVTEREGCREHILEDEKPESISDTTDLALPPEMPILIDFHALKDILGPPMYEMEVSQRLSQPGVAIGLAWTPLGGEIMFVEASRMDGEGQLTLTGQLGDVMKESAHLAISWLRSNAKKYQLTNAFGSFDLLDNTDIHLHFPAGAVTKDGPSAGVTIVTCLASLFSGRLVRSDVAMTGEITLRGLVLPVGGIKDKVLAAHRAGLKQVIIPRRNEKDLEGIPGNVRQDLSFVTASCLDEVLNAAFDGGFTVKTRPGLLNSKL
inactive: [1] -0.037 | [2] -0.054 | [3] 0.26 | [4] -0.187 | [5] 0.024 | [6] -0.065 | [7] 0.055 | [8] -0.131 | [9] 0.012 | [10] 0.063

MAPRE3 (UniProt Q9UPY8)
inactive: [1] -0.037 | [2] 0.038 | [3] -0.012 | [4] -0.038 | [5] -0.042 | [6] 0.021 | [7] -0.041 | [8] 0.061 | [9] -0.037 | [10] 0.027

KRAS isoform 2 (UniProt P01116)
Chain of UniProt P01116 (P01116 whole entry, looked up): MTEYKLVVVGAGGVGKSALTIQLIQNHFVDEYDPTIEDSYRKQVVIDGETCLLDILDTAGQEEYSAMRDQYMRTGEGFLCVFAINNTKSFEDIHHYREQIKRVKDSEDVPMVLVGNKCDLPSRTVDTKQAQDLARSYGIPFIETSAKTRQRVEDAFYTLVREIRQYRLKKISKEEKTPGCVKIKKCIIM
inactive: [1] 0.008 | [2] -0.115 | [3] -0.123 | [4] 0.074 | [5] -0.018 | [6] -0.041 | [7] 0.064 | [8] -0.08 | [9] 0.087 | [10] 0.041

MICU1 isoform 3 (UniProt Q9BPX6)
inactive: [1] -0.098 | [2] 0.106 | [3] -0.037 | [4] -0.012 | [5] -0.065 | [6] -0.022 | [7] -0.012 | [8] -0.055 | [9] -0.019 | [10] -0.064

KEAP1 (UniProt Q14145)
inactive: [1] -0.057 | [2] 0.032 | [3] -0.108 | [4] -0.108 | [5] -0.027 | [6] 0.021 | [7] -0.085 | [8] -0.07 | [9] -0.047 | [10] 0.037

LIMA1 isoform 4 (UniProt Q9UHB6)
Chain of UniProt Q9UHB6 (Q9UHB6 whole entry, looked up): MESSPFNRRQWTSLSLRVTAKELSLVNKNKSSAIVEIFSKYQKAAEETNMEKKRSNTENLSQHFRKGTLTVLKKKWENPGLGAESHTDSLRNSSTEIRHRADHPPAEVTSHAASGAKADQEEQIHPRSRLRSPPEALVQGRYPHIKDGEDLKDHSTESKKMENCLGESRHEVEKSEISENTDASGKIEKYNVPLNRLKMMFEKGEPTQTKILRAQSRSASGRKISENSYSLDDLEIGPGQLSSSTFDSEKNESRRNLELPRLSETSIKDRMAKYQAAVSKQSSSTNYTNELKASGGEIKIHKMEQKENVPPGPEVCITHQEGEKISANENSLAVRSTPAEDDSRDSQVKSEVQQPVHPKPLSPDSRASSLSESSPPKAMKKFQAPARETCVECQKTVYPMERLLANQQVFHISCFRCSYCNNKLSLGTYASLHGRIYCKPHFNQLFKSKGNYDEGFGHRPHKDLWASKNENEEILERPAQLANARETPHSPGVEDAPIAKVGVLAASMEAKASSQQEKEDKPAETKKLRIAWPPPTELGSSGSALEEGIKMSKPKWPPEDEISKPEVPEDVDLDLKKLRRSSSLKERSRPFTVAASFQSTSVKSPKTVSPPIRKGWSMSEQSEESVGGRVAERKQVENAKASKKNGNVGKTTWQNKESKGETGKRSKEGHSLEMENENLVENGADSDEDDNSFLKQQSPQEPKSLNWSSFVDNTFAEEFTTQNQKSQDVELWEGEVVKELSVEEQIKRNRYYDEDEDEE
inactive: [1] -0.115 | [2] 0.019 | [3] -0.136 | [4] -0.112 | [5] 0.179 | [6] 0.052 | [7] -0.154 | [8] -0.071 | [9] 0.088 | [10] 0.019

IPP (UniProt Q9Y573)
inactive: [1] -0.225

ILF2 (UniProt Q12905)
Chain of UniProt Q12905 (Q12905 whole entry, looked up): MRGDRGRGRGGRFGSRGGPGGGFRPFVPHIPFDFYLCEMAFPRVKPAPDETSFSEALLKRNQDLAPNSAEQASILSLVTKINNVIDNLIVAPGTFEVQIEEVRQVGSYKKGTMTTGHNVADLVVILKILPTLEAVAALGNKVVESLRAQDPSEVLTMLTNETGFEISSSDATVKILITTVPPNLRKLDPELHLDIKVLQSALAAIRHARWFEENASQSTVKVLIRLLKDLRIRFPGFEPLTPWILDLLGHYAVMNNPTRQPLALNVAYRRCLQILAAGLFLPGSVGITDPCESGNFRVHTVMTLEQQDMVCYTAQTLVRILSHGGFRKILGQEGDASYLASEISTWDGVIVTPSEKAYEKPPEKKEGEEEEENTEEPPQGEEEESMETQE
inactive: [1] 0.093 | [2] -0.012 | [3] -0.011 | [4] 0.251 | [5] 0.121 | [6] 0.3 | [7] -0.151 | [8] -0.084 | [9] 0.006 | [10] -0.071

MFN1 (UniProt Q8IWA4)
inactive: [1] -0.114 | [2] -0.034 | [3] -0.005 | [4] -0.05 | [5] -0.054 | [6] 0.02 | [7] 0.032 | [8] -0.019 | [9] 0.123 | [10] -0.01

LUC7L3 (UniProt O95232)
Chain of UniProt O95232 (O95232 whole entry, looked up): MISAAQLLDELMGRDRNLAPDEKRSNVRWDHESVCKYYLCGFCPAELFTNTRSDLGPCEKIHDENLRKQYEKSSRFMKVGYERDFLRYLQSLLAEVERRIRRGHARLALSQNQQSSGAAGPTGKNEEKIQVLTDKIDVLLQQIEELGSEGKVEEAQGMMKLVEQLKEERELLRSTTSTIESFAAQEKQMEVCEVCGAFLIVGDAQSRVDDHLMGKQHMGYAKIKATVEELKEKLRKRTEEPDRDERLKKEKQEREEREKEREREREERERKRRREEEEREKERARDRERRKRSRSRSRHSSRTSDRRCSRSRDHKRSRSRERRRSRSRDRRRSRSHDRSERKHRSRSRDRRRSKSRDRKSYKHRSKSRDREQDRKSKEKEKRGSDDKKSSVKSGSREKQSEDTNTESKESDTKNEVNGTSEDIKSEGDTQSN
active: [4] -2.05
inactive: [1] 0.001 | [2] -0.001 | [3] 0.091 | [5] -0.037 | [6] 0.052 | [7] 0.007 | [8] -0.019 | [9] 0.036 | [10] 0.02

KIF3A (UniProt Q9Y496)
inactive: [1] 0.022 | [2] -0.047 | [3] -0.128 | [4] 0.054 | [5] -0.068 | [6] 0.093 | [7] 0.025 | [8] -0.043 | [9] -0.031 | [10] 0.018

MFF (UniProt Q9GZY8)
inactive: [1] -0.065 | [2] -0.049 | [3] -0.057 | [4] -0.073 | [5] 0.014 | [6] -0.017 | [7] -0.011 | [8] -0.05 | [9] 0.073 | [10] 0.035

MAGOHB (UniProt Q96A72)
inactive: [1] -0.015 | [2] -0.007 | [3] -0.019 | [4] -0.042 | [5] 0.007 | [6] 0.138 | [7] -0.017 | [8] 0.024 | [9] 0 | [10] 0.04

INPP1 (UniProt P49441)
Chain of UniProt P49441 (P49441 whole entry, looked up): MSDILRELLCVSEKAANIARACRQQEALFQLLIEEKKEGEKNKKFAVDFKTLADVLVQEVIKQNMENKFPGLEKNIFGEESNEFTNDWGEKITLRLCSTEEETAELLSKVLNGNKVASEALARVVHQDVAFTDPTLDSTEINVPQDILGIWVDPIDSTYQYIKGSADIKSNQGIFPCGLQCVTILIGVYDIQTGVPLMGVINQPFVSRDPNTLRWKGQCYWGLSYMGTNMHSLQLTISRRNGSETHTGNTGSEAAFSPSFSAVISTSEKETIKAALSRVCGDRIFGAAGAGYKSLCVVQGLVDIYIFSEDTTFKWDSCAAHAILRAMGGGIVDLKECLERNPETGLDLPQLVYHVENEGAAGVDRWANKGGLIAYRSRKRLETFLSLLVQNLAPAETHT
inactive: [1] 0.003 | [2] 0.094 | [3] -0.001 | [4] 0.067 | [5] 0.027 | [6] 0.053 | [7] 0.037 | [8] 0.027 | [9] -0.135 | [10] 0.15

MED16 (UniProt Q9Y2X0)
inactive: [1] 0.018 | [2] -0.009 | [3] -0.014 | [4] -0.092 | [5] 0.141 | [6] -0.287 | [7] -0.144 | [8] 0.009 | [9] -0.029 | [10] 0.024

MICU2 (UniProt Q8IYU8)
Chain of UniProt Q8IYU8 (Q8IYU8 whole entry, looked up): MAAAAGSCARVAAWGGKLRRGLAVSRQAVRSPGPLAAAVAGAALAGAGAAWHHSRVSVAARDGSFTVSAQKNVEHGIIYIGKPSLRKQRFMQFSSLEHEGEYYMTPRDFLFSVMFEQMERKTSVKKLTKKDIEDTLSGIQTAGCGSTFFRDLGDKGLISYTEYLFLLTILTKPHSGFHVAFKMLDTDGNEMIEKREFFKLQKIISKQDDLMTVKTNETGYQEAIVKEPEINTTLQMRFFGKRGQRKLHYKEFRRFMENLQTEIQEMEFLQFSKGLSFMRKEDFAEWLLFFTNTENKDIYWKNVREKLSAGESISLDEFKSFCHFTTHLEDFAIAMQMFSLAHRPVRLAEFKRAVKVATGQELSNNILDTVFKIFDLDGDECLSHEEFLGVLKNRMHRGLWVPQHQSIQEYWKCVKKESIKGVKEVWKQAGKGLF
inactive: [1] -0.142 | [2] 0.092 | [3] -0.052 | [4] -0.067 | [5] -0.102 | [6] -0.001 | [7] -0.022 | [8] -0.05 | [9] 0.022 | [10] -0.155

MAP4K4 isoform 3 (UniProt O95819)
inactive: [1] -0.068 | [2] 0.029 | [3] -0.038 | [4] -0.094 | [5] -0.162 | [6] -0.09 | [7] -0.024 | [8] 0.038 | [9] -0.027 | [10] 0.021

MAGEA8 (UniProt P43361)
inactive: [1] 0.022 | [2] -0.265 | [4] -0.207 | [5] 0.019 | [6] 0.016 | [7] 0.008 | [8] -0.003 | [9] -0.01
active: [3] -0.372

MIEF1 (UniProt Q9NQG6)
inactive: [1] -0.133 | [2] 0.006 | [3] 0.022 | [4] -0.04 | [5] -0.028 | [6] 0.145 | [7] 0.09 | [8] 0.064 | [9] -0.039 | [10] -0.029

KIF2C (UniProt Q99661)
inactive: [1] 0.1 | [2] 0.122 | [3] -0.082 | [4] -0.054 | [5] -0.15 | [6] 0.032 | [7] 0.053 | [8] 0.039 | [9] -0.103 | [10] 0.081

KCTD10 (UniProt Q9H3F6)
Chain of UniProt Q9H3F6 (Q9H3F6 whole entry, looked up): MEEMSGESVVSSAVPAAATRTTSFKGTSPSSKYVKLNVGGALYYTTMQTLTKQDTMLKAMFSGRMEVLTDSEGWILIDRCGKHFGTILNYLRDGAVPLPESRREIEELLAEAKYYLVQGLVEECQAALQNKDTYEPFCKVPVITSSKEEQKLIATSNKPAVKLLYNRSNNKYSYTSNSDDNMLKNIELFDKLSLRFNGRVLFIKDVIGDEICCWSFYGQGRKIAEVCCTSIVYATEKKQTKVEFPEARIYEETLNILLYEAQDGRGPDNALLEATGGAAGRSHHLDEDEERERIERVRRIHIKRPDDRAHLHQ
inactive: [1] -0.059 | [2] -0.036 | [3] 0.002 | [4] -0.088 | [5] 0.056 | [6] 0.074 | [7] 0.012 | [8] 0.153 | [9] 0.058 | [10] -0.009

LPIN1 isoform 7 (UniProt Q14693)
inactive: [1] -0.076 | [2] 0.051 | [3] -0.038 | [4] 0.046 | [5] -0.016 | [6] -0.079 | [7] -0.025 | [8] -0.058 | [9] -0.019 | [10] 0.095

MAPK12 (UniProt P53778)
Chain of UniProt P53778 (P53778 whole entry, looked up): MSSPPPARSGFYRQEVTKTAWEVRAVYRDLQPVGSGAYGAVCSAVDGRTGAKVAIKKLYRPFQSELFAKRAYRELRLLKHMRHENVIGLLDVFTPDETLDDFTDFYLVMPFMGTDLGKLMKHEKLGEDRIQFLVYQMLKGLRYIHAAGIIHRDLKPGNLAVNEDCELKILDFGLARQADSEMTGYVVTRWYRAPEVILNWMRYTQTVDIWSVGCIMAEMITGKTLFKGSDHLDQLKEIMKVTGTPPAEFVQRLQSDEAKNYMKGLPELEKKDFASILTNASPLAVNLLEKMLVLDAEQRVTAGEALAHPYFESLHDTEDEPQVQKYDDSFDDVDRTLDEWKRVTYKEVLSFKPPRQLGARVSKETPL
active: [7] 0.34
inactive: [1] -0.037 | [2] 0.008 | [3] -0.054 | [4] -0.254 | [5] -0.079 | [6] -0.035 | [8] -0.077 | [9] -0.007 | [10] 0.061
